HP1b binding inh: HTS for Inhibitors of HP1-beta Chromodomain Interactions with Methylated Histone Tails; Chromobox protein homolog 1 (Homo sapiens), P83916; AlphaScreen HP1-beta / biotin-H3K9me3 peptide binding; Potency, µM (top dose mostly 114 µM), for inactives: top-dose activity change, negative = inhibition, most hits filed as inhibitors; 390,000 tested, 0.56% active; further: nearly all actives have a fitted effect of over 70% in size
Target sequence (P83916 whole entry, looked up): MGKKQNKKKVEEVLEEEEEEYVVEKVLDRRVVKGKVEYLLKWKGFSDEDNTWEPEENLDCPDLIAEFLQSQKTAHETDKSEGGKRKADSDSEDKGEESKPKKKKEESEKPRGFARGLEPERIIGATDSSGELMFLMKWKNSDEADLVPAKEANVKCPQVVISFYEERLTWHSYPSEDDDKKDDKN
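Compound inhibition of the preformed complex between 50 nM HP1-beta and 50 nM biotinylated H3K9me3 peptide was read by AlphaScreen. Buffer was PBS pH 7.4 with 0.01% Tween-20. Incubations ran 30 min at room temperature, with 10 ug/mL donor/acceptor beads.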
G9a block: qHTS Assay for Inhibitors of Histone Lysine Methyltransferase G9a; Histone-lysine N-methyltransferase EHMT2 (Homo sapiens), Q96KQ7; G9a H3K9 monomethylation, AlphaScreen, 2 h; Potency, µM (doses to about 102 µM), for inactives: at the highest dose activity, negative = inhibition, hits mostly inhibitors; 350,000 tested, 8.8% active; AID 504332, 2011; further: on the % scale 0 is the no-effect control and ±100 the full control effect; nearly all actives have a fitted effect of over 75% in size
Target sequence (Q96KQ7 913-1193 limits assumed): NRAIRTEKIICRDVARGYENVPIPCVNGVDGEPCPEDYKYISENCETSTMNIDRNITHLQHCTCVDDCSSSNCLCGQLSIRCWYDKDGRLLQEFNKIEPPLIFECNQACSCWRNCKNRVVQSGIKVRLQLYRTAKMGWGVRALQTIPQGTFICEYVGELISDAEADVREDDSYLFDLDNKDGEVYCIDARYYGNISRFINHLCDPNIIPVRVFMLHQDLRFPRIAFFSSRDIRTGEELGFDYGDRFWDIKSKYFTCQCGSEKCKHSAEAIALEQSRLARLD
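Using a bead-based AlphaScreen, monomethylated H3K9 product from 2 h room-temperature reactions (G9a 20 nM, peptide 500 nM, SAM 20 uM) was detected with 0.5 ug/mL rabbit anti-H3K9me1 antibody.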
JMJD2A Tudor inh: qHTS Assay for Inhibitors of JMJD2A-Tudor Domain; AlphaScreen JMJD2A-Tudor / H3K4me3 peptide binding; Potency, µM (doses to about 114 µM), for the others: top-dose activity change, negative = inhibition, most hits filed as inhibitors; 390,000 tested, 4.4% active; AID 504339, 2011; further: on the % scale 0 is the no-effect control and ±100 the full control effect; nearly all actives have a fitted effect of over 50% in size
BAZ2B inh: qHTS Assay for Inhibitors of BAZ2B; Bromodomain adjacent to zinc finger domain protein 2B (Homo sapiens), Q9UIF8; AlphaScreen BAZ2B-H3K14Ac peptide displacement; Potency, µM (highest dose often 114 µM), for the others: top-dose activity change, negative = inhibition, usual class: inhibitors; 360,000 tested, 4.4% active; AID 504333, 2011; further: on the % scale 0 is the no-effect control and ±100 the full control effect; nearly all actives have a fitted effect of over 60% in size
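In this displacement format the biotinylated H3(5-23) peptide acetylated at Lys14 serves as ligand at 50 nM, with BAZ2B at 50 nM in PBS pH 7.4 containing 0.01% Tween-20. Donor and acceptor beads are 10 ug/mL final.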
Sfp inh: qHTS Assay for Inhibitors of Bacillus subtilis Sfp phosphopantetheinyl transferase (PPTase). Potency, µM, for inactives: largest response in the series, negative = inhibition, actives largely listed as inhibitors. 4'-phosphopantetheinyl transferase ffp (Bacillus subtilis), Q9F4F7. 310,000 tested, 3.5% active. Biochemical Sfp PPTase activity, qHTS;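 further: the enzyme is Sfp with the accession as filed and its product quenches rhodamine fluorescence; 0% = enzyme reaction without inhibitor and -100% = no enzyme wells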
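Step 1, compound plus 15 nM Sfp-PPTase, 15 min, room temperature. Step 2, add rhodamine-CoA (5 uM) and BHQ-2-YbbR (12.5 uM). Step 3, read 525/598 nm fluorescence at 0 and 30 min.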
TDP1 block: qHTS Assay for Inhibitors of Tyrosyl-DNA Phosphodiesterase (TDP1) | Tyrosyl-DNA phosphodiesterase 1 (Homo sapiens), Q9NUW8 | recombinant TDP1, AlphaScreen DNA substrate cleavage | Potency, µM (series often up to 130 µM), without a hit: top-dose activity change, negative = inhibition, actives largely listed as inhibitors | 350,000 tested, 0.28% active | AID 485290, 2010; further: on the % scale 0 is the no-effect control and ±100 the full control effect; nearly all actives have a fitted effect of over 40% in size
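E. coli-derived human Tdp1, 1 nM final. Cpd preinc 15 min RT; substrate 15 nM final, 5 min RT; AS bead mix 10 ug/ml final, 10 min RT. Signal loss = tyrosine-FITC cleavage. No-enzyme wells = max signal.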
The depositor's hits bear a star; ? = inconclusive; . = no result shown; [ ] = dose if it differs, or a comment. In the library only some 12% were active in any assay of this set; here they are far more common. The call rests on the fitted dose curve; in most records, active means well fitted curve in the direction sought with a large enough effect; inconclusive means small, poorly fitted or top-dose-only effect, or another doubt; inactive means no such curve, though single readings can be large; an effect the other way counts as inactive or inconclusive. Potency means the concentration at half of the fitted maximal effect.

SMILES | HP1b binding inh | G9a block | JMJD2A Tudor inh | BAZ2B inh | Sfp inh | TDP1 block
CCOC(=O)c1c(N2C(=O)C3C4C=CC(O4)C3C2=O)sc2c1CCCC2 (stereo unspecified) | ? | 1.78µM* | 56.2µM* | -2.3% | 8.91µM* | 7.1%
CSCCC(NC(=O)c1ccccc1)C(=O)NNC(=O)c1csc(N2CCOCC2)n1 (stereo unspecified) | 53.0% | 13.7%[12.7 µM] | -8.3% | -3.2% | 9.1% | 0.7%
Cc1ccc(S(=O)(=O)c2nc(Nc3ccccc3C#N)sc2Cl)cc1 | 41.1% | 7.94µM* | 11.2% | -5.0% | -0.7% | 7.9%
S=c1[nH]ccn1-c1cccc(Cl)c1 | -20.2% | ? | 7.94µM* | -1.1% | -2.1% | 0.0%
Cc1cccc(N(CC(=O)NC(C)C)C(=O)c2ccc(N3CCCC3)nc2)c1 | 20.7% | 14.4%[59 µM] | -10.7% | -7.6% | 3.8% | 0.0%
O=C(O)C(c1ccccc1)N1C(=O)/C(=C\c2ccc(-c3ccccc3Cl)o2)SC1=S (stereo unspecified) | ? | 39.8µM* | 20µM* | 17.8µM* | 50.1µM* | .
Nn1c(-c2ccccn2)nnc1-c1ccccn1 | 39.8% | 15.6%[12.7 µM] | 79.4µM* | 31.6µM* | 1.6% | 6.2%
COc1ccc(C(C)(C)NC(=O)C2CCC(=O)N(C3CC3)C2)cc1OC (stereo unspecified) | 36.0% | 19.0% | -7.3% | -13.6% | 1.8% | 5.4%
CC1CCCN(C(=O)C(C)Nc2cc(Cl)ccc2N2CCOCC2)C1 (stereo unspecified) | 2.0% | 39.8µM* | ? | ? | 1.7% | 6.9%
COc1ccc(C(=O)NC(=O)CSc2n[nH]c(N)n2)cc1 | 32.7% | . | -3.4% | . | . | -1.6%
Cc1ccc(NS(=O)(=O)c2cc(C(=O)NCCCN(C)C)ccc2Cl)cc1Cl | 33.5% | 79.4µM* | -6.8% | 6.0% | . | 6.1%
COc1ccc(OC)c2sc(N(CCN(C)C)C(=O)c3ccc4ccccc4c3)nc12 | -19.3%[57 µM] | 15.8µM* | ? | ? | ? | 15.7%
CC1=NOC(=O)/C1=C/c1ccc(N(C)C)cc1 | 13.8% | ? | -34.0% | -36.4% | 4.0% | 5.2%
CCCN1CNc2c(c(=O)[nH]c(=S)n2CCc2cc(Cl)cc(Cl)c2)C1 | 27.7% | . | -27.2% | . | . | 2.3%[96 µM]
COCc1nnc(NC(=O)c2ccc(S(=O)(=O)N(C)c3ccccc3)cc2)o1 | 53.4% | -10.0%[59 µM] | 79.4µM* | ? | 17.1% | 10.9%
Cc1ccc(NS(=O)(=O)Cc2ccccc2)nc1 | 32.2% | 28.2µM* | 1.3% | -13.6% | -23.9% | 4.8%
O=C1c2ccccc2C(=O)C1(c1ccccc1)N1CCN(c2cccc(Cl)c2)CC1 | -17.7% | 6.31µM* | ? | ? | . | 5.0%
Cn1c2c(c(=O)n(C)c1=O)C(CC(=O)Nc1ccccc1F)C(=O)N2 (stereo unspecified) | 14.0% | ? | -1.4% | 0.0% | -3.9% | .
CCCCN(CCCNC(=S)NCCCc1cnc[nH]1)c1ccc(Br)cn1 | . | . | 50.1µM* | . | . | .
CCOC(=O)C1CCN(C(c2cc3ccc(C)cc3[nH]c2=O)c2nnnn2C2CCCCC2)CC1 (stereo unspecified) | 6.9% | 22.4µM* | -17.9% | -4.8% | 35.5µM* | -1.0%
COc1ccc(/C=N/Nc2nc(C)cc(=O)[nH]2)cc1OC | 32.9% | ? | 25.1µM* | -24.9% | 4.7% | .
O=C(CNC(=O)c1ccc(Br)o1)NCc1ccccc1 | 34.9% | 24.8% | -5.5% | -16.6% | 2.4% | 4.8%
CCC(=O)Nc1cc(C(=O)O)ccc1Sc1ccc(C)cc1 | 44.0% | ? | -10.6% | -11.7% | 12.3% | -10.8%
CCCCOC(=O)CCc1c(C)n[nH]c1C | 6.5% | . | -8.9% | -0.8% | 12.1% | -1.4%
CCNc1nc(C#N)nc(N2CCOCC2)n1 | 25.4%[57 µM] | . | -12.3%[57.1 µM] | . | . | 0.4%
SMILES | HP1b binding inh | G9a block | JMJD2A Tudor inh | BAZ2B inh | Sfp inh | TDP1 block
Cc1ccc(Nc2nnc(SCc3cc(=O)n4ccsc4n3)s2)c(C)c1 | 6.0% | 35.5µM* | -27.2% | -4.2% | -20.7% | 1.0%
Cc1ccc(N/N=C/c2ccc(N3CCOCC3)cc2)cc1C | 79.4µM* | 2.51µM* | 39.8µM* | ? | ? | 10.7%
CCOc1ccc(NC(=O)c2sc3nc4n(c(=O)c3c2C)CCCC4)cc1 | 57.3% | 15.8µM* | ? | 31.6µM* | . | 11.7%
Cc1ccc2cc(C3C(C#N)=C(N)Oc4c3ccc3cccnc43)c(=O)[nH]c2c1 (stereo unspecified) | 28.8% | -19.5%[0.0925 µM] | ? | ? | 10µM* | 8.2%
CCOc1ccc(OCCOCCn2ccnc2)cc1 | ? | ? | 8.91µM* | 79.4µM* | -7.6% | 2.0%
COCCSc1nnc(NC(=O)c2cc(C(=O)OC)cc([N+](=O)[O-])c2)s1 | 20.1% | 50.1µM* | -15.6% | -37.1% | 7.9% | 4.8%
Cc1ccc(N2CC(C(=O)Nc3nnc(SCc4cccnc4)s3)CC2=O)cc1 (stereo unspecified) | 47.2% | 15.8µM* | -2.9% | -2.7% | -1.5% | 5.3%
CCCCn1c(N)c(N(CC(C)C)C(=O)CCNC(=O)c2ccc([N+](=O)[O-])cc2)c(=O)[nH]c1=O | 9.3% | ? | -8.3% | 15.3% | . | -0.3%
Cc1ccccc1CCNC(=O)c1ccc(NC(=O)N2CC(C)Sc3ccccc32)cc1 (stereo unspecified) | 32.6% | 7.3%[59 µM] | -3.7% | -6.0% | . | -5.1%
O=C1C2C3c4ccccc4C(c4ccccc43)C2C(=O)N1Cc1ccco1 (stereo unspecified) | 44.1% | ? | -18.9% | 0.5% | 44.7µM* | 2.9%
Cc1ccc(C)c(-n2c(-c3ccc4c(c3)OCO4)n[nH]c2=S)c1 | -5.8% | 3.98µM* | 25.1µM* | ? | -1.9% | 5.9%
O=C(CN1CCN(S(=O)(=O)c2ccccc2)CC1)Nc1ccc(N2CCOCC2)cc1 | 19.2% | ? | -9.0% | -5.4% | 9.4% | 0.0%
CC(C)c1nc(N2CCN(C(=O)c3ccccc3)CC2)c(C#N)c2c1COC(C)(C)C2 | 12.7% | ? | -36.0% | -30.3% | -21.9% | 4.4%
COc1ccc(-c2nn(-c3ccccc3)cc2C2CC(c3cccs3)=NN2C(=O)CCC(=O)O)cc1 (stereo unspecified) | 22.6% | . | -6.7% | -13.6% | -1.5% | 6.5%
CN1C(=O)c2ccccc2Sc2ccc(NC(=O)COc3ccccc3)cc21 | 21.2% | -27.4%[59 µM] | -33.3% | -2.9% | . | -13.2%
CN1Cc2cc(C(=O)c3cc(Cl)cc(CSc4ncccn4)c3O)cnc2NC1=O | . | 50.1µM* | . | -30.3% | 1.8% | 2.9%
Cc1c(CCNS(=O)(=O)c2ccccc2)sc2nc(-c3ccc(Cl)cc3)nn12 | 26.8% | -2.6%[59 µM] | -13.0% | 1.3% | . | 2.6%
C=CC1=C2C=C(C3CC3)N(CCCN(CC)CC)C=C2C(=O)C(C)(OC(=O)c2ccco2)C1=O (stereo unspecified) | 38.0% | . | -13.1% | . | 7.5% | -3.2%[12.3 µM]

From PubChem
